Assay results reported in the supplement of paper PMC11383364.
± gives the standard deviation of the averaged measurements.

These compounds were tested on SUM149 (assay: percent difference in area under dose-response curve of relative cell number, RPMI vs HPLM; higher = drug relatively more effective in HPLM than RPMI (negative = less effective in HPLM)). Conditions: treatment time: 72 h; dose range: 10-point, 1 nM to 20 µM; media compared: RPMI vs HPLM.
Method: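 SUM149 triple-negative breast cancer cells, 500 cells/well in 384-well plates, were grown in RPMI or human plasma-like medium (HPLM) with 5% dialyzed FBS. They were pin-transferred with an anticancer plus metabolic-inhibitor library in 10-point dose series (20 µM to 1 nM). After 72 h, cells were fixed, stained with bisbenzimide and counted by Acumen plate cytometry. The AUC of relative survival vs dose was computed per medium, and the percent difference in AUC between RPMI and HPLM is reported.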

SMILES	percent difference in area under dose-response curve [%]
Cn1c(CCCC(=O)O)nc2cc(N(CCCl)CCCl)ccc21 [Bendamustine_HCL]	-4.52
Cc1sc2c(c1C)C(c1ccc(Cl)cc1)=N[C@@H](CC(N)=O)c1nnc(C)n1-2	-25.8
N#Cc1cn([C@@H]2O[C@H](CO)[C@@H](O)[C@H]2O)c2ncnc(N)c12 [Toyocamycin]	-27.1
CC(=O)N[C@H]1[C@@H](O[C@@H]2O[C@H](CC(O)[C@H]3O[C@@H](n4ccc(=O)[nH]c4=O)[C@H](O)[C@@H]3O)[C@H](O)[C@H](O)[C@H]2NC(=O)/C=C/CC(C)C)O[C@H](CO)[C@@H](N)[C@@H]1O (some centres undefined) [Tunicamycin]	-6.39
CC[C@@H]1/C=C/C=C/C[C@H](C)[C@H](O)[C@](C)(O)C(=O)[C@H](C)[C@@H](O)[C@H](C)C(=O)[C@H](C)[C@@H](O)[C@H](C)/C=C/C(=O)O[C@H]2[C@@H](C)[C@@H](CC1)O[C@@]1(CC[C@@H](C)[C@@H](C[C@H](C)O)O1)[C@@H]2C [Oligomycin_A]	-41
C=C(C)[C@H]1Cc2c(ccc3c2O[C@@H]2COc4cc(OC)c(OC)cc4[C@@H]2C3=O)O1 [Rotenone]	-23
O=C1CSC(c2ccccc2Cl)c2cc(Cl)ccc2N1 (centres undefined)	4.73
O=S(=O)(CC1CS1)c1ccc(Oc2ccccc2)cc1 (centres undefined)	4.58
CCOc1ccccc1-n1c(C(C)N2CCN(C(=O)COc3ccc(Cl)cc3)CC2)nc2ccccc2c1=O (centres undefined) [Erastin]	-2.91
Oc1cc(Cl)ccc1Oc1ccc(Cl)cc1Cl [Triclosan]	2.04
Cc1cc2c(C(C)C)c(O)c(O)c(C=O)c2c(O)c1-c1c(C)cc2c(C(C)C)c(O)c(O)c(C=O)c2c1O [Gossypol]	-5.85 ± 4.1
O=C(O)CCCc1ccc(N(CCCl)CCCl)cc1 [Chloroambucil]	-5.32
CCCCCC[C@H]1C(=O)O[C@H](C)[C@H](NC(=O)c2cccc(NC=O)c2O)C(=O)O[C@@H](C)[C@@H]1OC(=O)CC(C)C [Antimycin_A]	-6.05
NC(=O)c1ccc(N)nc1 [6_Aminonicotinamide]	-3.77
[N-]=[N+]=CC(=O)OC[C@H](N)C(=O)O [Azaserine]	-16.2
c1ccc2c(c1)[I+]c1ccccc1-2 [Diphenyleneiodonium_chloride]	-42
S=C=NCCc1ccccc1	-5.8
C[S+]([O-])CCCCN=C=S (centres undefined) [Sulforaphane]	-4.37
CC(=O)c1c(O)c(C)c(O)c(Cc2c(O)c3c(c(C(=O)/C=C/c4ccccc4)c2O)OC(C)(C)C=C3)c1O [Rottlerin]	-6.49
C/C(=C\c1csc(C)n1)[C@@H]1C[C@@H]2O[C@]2(C)CCC[C@H](C)[C@H](O)[C@@H](C)C(=O)C(C)(C)[C@@H](O)CC(=O)O1 [Epothilone_B]	-49.1
CC(C)[C@]12O[C@H]1[C@@H]1O[C@]13[C@]1(O[C@H]1C[C@H]1C4=C(CC[C@@]13C)C(=O)OC4)[C@@H]2O [Triptolide]	-67
CC1=CC(=O)c2c(O)cccc2C1=O [Plumbagin]	-4.04
C/C=C(/C)C(=O)O[C@H]1C(C)=C2[C@H]([C@@H]1OC(=O)CCCCCCC)[C@@](C)(OC(C)=O)C[C@H](OC(=O)CCC)[C@@]1(O)[C@H]2OC(=O)[C@@]1(C)O [Thapsigargin]	-31.9
C/C(=C\c1csc(C)n1)[C@@H]1C[C@@H]2O[C@@H]2CCC[C@H](C)[C@H](O)[C@@H](C)C(=O)C(C)(C)[C@@H](O)CC(=O)O1 [Epothilone_A]	-32.6
